Compounds without any hit were thinned out: in the full panel of roughly 83,000, 20% have a hit.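 Cells were grown in 96-well plates and exposed to the test compound at a single concentration for 48 hours; results are reported as percent growth, with values below 10 considered active.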 Values without a mark were called inactive. Active and inactive are the calls of the source.

Experimental findings from PubChem BioAssay (NCI) are described below.

Test systems include SK-MEL-2 melanoma; EKVX NSCLC; SN12C renal; ACHN renal; CAKI-1 renal; A498 renal; CCRF-CEM leukemia; MOLT-4 leukemia; SR leukemia; RPMI-8226 leukemia; OVCAR-8 ovarian; OVCAR-5 ovarian; OVCAR-4 ovarian; SK-OV-3 ovarian; IGROV1 ovarian; OVCAR-3 ovarian; HS 578T breast; NCI/ADR-RES ovarian; TK-10 renal; UO-31 renal.
Holding throughout (experiment): NCI-60 one-dose screen, 48 h (100 = growth as untreated, 0 = no growth, -100 = all killed)
Conditions in all cases: 10 µM unless noted

For the compound `CC(C)CC1NC(=O)C(CCCN)NC(=O)C(C(C)C)NC(=O)C2CCCN2C(=O)C(Cc2ccccc2)NC(=O)C(CC(C)C)NC(=O)C(CCCN)NC(=O)C(C(C)C)NC(=O)C2CCCN2C(=O)C(Cc2ccccc2)NC1=O` (stereo not given), the growth with SK-MEL-2 melanoma was -94% (active); in the experiment on EKVX NSCLC, -87.3% (active); with SN12C renal, -82.2% (active); in the experiment on ACHN renal it was -19.8% (active); in the experiment on CAKI-1 renal, -14.8% (active); in the experiment with A498 renal, -70.1% (active). Besides, the growth with CCRF-CEM leukemia was -59.3% (active); with MOLT-4 leukemia, -51.3% (active); in the experiment on SR leukemia, -38.7% (active); in the experiment on RPMI-8226 leukemia, -54.9% (active); with OVCAR-8 ovarian, -42.1% (active); in the experiment with OVCAR-5 ovarian, -44.7% (active). In addition, the growth was 9.59% (active) in the experiment on OVCAR-4 ovarian; -77.2% (active) in the experiment with SK-OV-3 ovarian; -34.9% (active) in the experiment with IGROV1 ovarian; -73.1% (active) with OVCAR-3 ovarian; -52.5% (active) in the experiment on HS 578T breast; 0.435% (active) in the experiment on NCI/ADR-RES ovarian.
For `O=C(O)C1C(c2ccccc2)c2ccccc2C(O)C1CO` (stereo not given), the growth in the experiment with SK-MEL-2 melanoma is 98.7%; in the experiment with EKVX NSCLC it was 119%; with SN12C renal, 98.1%; in the experiment with TK-10 renal, 102%; in the experiment with ACHN renal, 97.3%; in the experiment on CAKI-1 renal, 112%. Besides, the growth is 92.9% in the experiment on CCRF-CEM leukemia; 104% in the experiment with MOLT-4 leukemia; 99.6% in the experiment with SR leukemia; 103% with OVCAR-8 ovarian; 101% with OVCAR-5 ovarian; 108% in the experiment with OVCAR-4 ovarian. In addition, the figures for the growth in the experiment with SK-OV-3 ovarian, in the experiment with OVCAR-3 ovarian and in the experiment with NCI/ADR-RES ovarian were 94.9%, 134% and 109%, respectively.
As to `Nc1nc(NC2CC2)c2ncn(C3C=CC(CO)C3)c2n1` (stereo not given), the growth with SK-MEL-2 melanoma was 89.4%; in the experiment with EKVX NSCLC, 115%; in the experiment on SN12C renal, 98.2%; in the experiment on ACHN renal, 103%; in the experiment on CAKI-1 renal, 90.4%; in the experiment on A498 renal, 104%. Moreover, the growth with CCRF-CEM leukemia was 97.3%; in the experiment on MOLT-4 leukemia, 76.9%; in the experiment on SR leukemia, 80.8%; in the experiment with RPMI-8226 leukemia it was 111%; in the experiment on OVCAR-8 ovarian, 93.9%; in the experiment on OVCAR-5 ovarian it was 103%. The growth is 106% with OVCAR-4 ovarian; 117% in the experiment on SK-OV-3 ovarian; 110% with OVCAR-3 ovarian; 104% in the experiment with HS 578T breast; 104% in the experiment on NCI/ADR-RES ovarian.
For the compound `COc1ccc(NC(=O)[C@@H]2C[C@H]2c2ccccc2)c(C(N)=O)c1`, the growth in the experiment on SK-MEL-2 melanoma is 89.9%; in the experiment with SN12C renal, 96%; in the experiment with UO-31 renal it was 87.9%; with TK-10 renal, 96%; in the experiment on ACHN renal, 102%; in the experiment on CAKI-1 renal, 103%. Further, the growth in the experiment on A498 renal is 98.1%; in the experiment with CCRF-CEM leukemia, 94%; with MOLT-4 leukemia, 92.4%; with SR leukemia, 77.6%; in the experiment with RPMI-8226 leukemia, 100%; in the experiment on OVCAR-8 ovarian, 99.1%. The growth was 102% in the experiment on OVCAR-5 ovarian; 107% with OVCAR-4 ovarian; 102% with SK-OV-3 ovarian; -8.06% (active) with IGROV1 ovarian; 98.9% in the experiment on OVCAR-3 ovarian; 102% with HS 578T breast. In the experiment on NCI/ADR-RES ovarian, the growth was 99%.
In the case of `C[C@H]1C(=O)N2c3ccccc3[C@@]3(O)C[C@@H](n4cnc5ccccc5c4=O)C(=O)N1[C@@H]23`, the growth was 19.2% in the experiment on SK-MEL-2 melanoma; 103% in the experiment on EKVX NSCLC; 120% with SN12C renal; 109% with TK-10 renal; 99.2% in the experiment with CAKI-1 renal; 121% in the experiment on A498 renal. Moreover, the growth in the experiment with CCRF-CEM leukemia is 95%; in the experiment on MOLT-4 leukemia, 105%; in the experiment with RPMI-8226 leukemia, 125%; in the experiment with OVCAR-8 ovarian, 91.7%; in the experiment with OVCAR-5 ovarian it was 110%; in the experiment with OVCAR-4 ovarian, 109%. For the same compound, the growth in the experiment on SK-OV-3 ovarian was 104%; in the experiment on OVCAR-3 ovarian, 115%; in the experiment on HS 578T breast, 32.9%; in the experiment on NCI/ADR-RES ovarian, 104%.
For the compound `Clc1ccc(C2c3ccccc3-c3nccn32)c(Cl)c1` (stereo not given), the growth with SK-MEL-2 melanoma is 80.7%; in the experiment with EKVX NSCLC it was 60%; with SN12C renal it was 85.4%; with TK-10 renal, 81.3%; in the experiment with ACHN renal it was 89.7%; in the experiment with CAKI-1 renal, -12% (active). Also, the growth is 90.3% with A498 renal; 65.6% with MOLT-4 leukemia; 26.5% in the experiment on RPMI-8226 leukemia; 84.1% with OVCAR-8 ovarian; 47.3% in the experiment with OVCAR-4 ovarian; 84.7% in the experiment on SK-OV-3 ovarian. For the same compound, the growth in the experiment with IGROV1 ovarian was 77.1%; with OVCAR-3 ovarian, 55%; with HS 578T breast it was 73.7%; with NCI/ADR-RES ovarian it was 61.5%.
Turning to `C/C(=C\CCc1ccoc1)CC/C=C(\C)CCCNc1ccc(F)cc1`, the growth was 106% with SK-MEL-2 melanoma; 76.2% in the experiment with SN12C renal; 54.6% in the experiment with UO-31 renal; 113% in the experiment on TK-10 renal; 97.9% in the experiment on ACHN renal; 88.7% in the experiment with CAKI-1 renal. Moreover, the growth with A498 renal was 79.7%; in the experiment with CCRF-CEM leukemia, 58.7%; with MOLT-4 leukemia, 59.6%; with SR leukemia, 83.4%; with RPMI-8226 leukemia, 53.8%; in the experiment with OVCAR-8 ovarian, 101%. In addition, the growth with OVCAR-5 ovarian is 93.5%; in the experiment on OVCAR-4 ovarian it was 75.2%; in the experiment with SK-OV-3 ovarian, 101%; with IGROV1 ovarian it was 91.7%; in the experiment with OVCAR-3 ovarian, 99.9%; in the experiment with HS 578T breast, 109%. In addition, the growth in the experiment on NCI/ADR-RES ovarian was 98.1%.
As for `O=C(NC1CCCCC1)c1ccc(Nc2ncnc3c2cnn3-c2ccccc2)cc1`, the growth was 79.1% in the experiment on SK-MEL-2 melanoma; 19% in the experiment with SN12C renal; 57.7% with UO-31 renal; 51% in the experiment with TK-10 renal; 54.3% in the experiment on ACHN renal; 62.3% in the experiment on CAKI-1 renal. In addition, the growth with A498 renal is 50.4%; in the experiment on CCRF-CEM leukemia, 64.9%; in the experiment with MOLT-4 leukemia, 89.5%; in the experiment on SR leukemia, 67.5%; in the experiment with RPMI-8226 leukemia, 89.5%; in the experiment on OVCAR-8 ovarian, 21.6%. Further, the growth is 80.3% in the experiment with OVCAR-5 ovarian; 30.3% in the experiment on OVCAR-4 ovarian; 54% in the experiment on SK-OV-3 ovarian; 71.1% with IGROV1 ovarian; 87.4% in the experiment on OVCAR-3 ovarian; 0.218% (active) in the experiment on HS 578T breast. Moreover, the growth with NCI/ADR-RES ovarian was 74.2%.
For the compound `CN(C)c1ccc(-n2nc3ccccc3n2)cc1`, the growth was 102% in the experiment on SK-MEL-2 melanoma; 76.7% in the experiment with EKVX NSCLC; 97.2% in the experiment on SN12C renal; 143% in the experiment on TK-10 renal; 96.1% with ACHN renal; 73.5% in the experiment on CAKI-1 renal. Moreover, the growth in the experiment on A498 renal was 96.4%; with MOLT-4 leukemia it was 82.6%; in the experiment with RPMI-8226 leukemia it was 357%; in the experiment on OVCAR-8 ovarian, 97.3%; in the experiment with OVCAR-5 ovarian it was 80.3%; in the experiment with OVCAR-4 ovarian it was 115%. Moreover, the growth with SK-OV-3 ovarian is 113%; in the experiment on IGROV1 ovarian it was -38.5% (active); in the experiment with HS 578T breast, 96.4%; in the experiment on NCI/ADR-RES ovarian it was 106%.
